Consider twelve compounds from PubChem BioAssay (NCATS).

Assay [1] has as its target Tyrosine-protein kinase Yes (Homo sapiens) (UniProt P07947). As to the kind of experiment: qHTS for small molecule inhibitors of Yes1 kinase: Primary Screen (AID 686947). Also: potency is read from the fitted curve at half-maximal effect; nearly all actives have a fitted effect of over 60% in size. The gist of the method:
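Yes1 (4 nM) preincubated 20 min with compound, then 60 min room-temperature reaction with 0.1 mM ATP and 0.3 mg/mL poly(E4Y) in pH 7.5 Tris, 10 mM MgCl2. ADP measured by ADP-Glo luminescence, normalised to enzyme/no-enzyme controls.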
On the technique in general: qHTS replaces the single test concentration by a dilution series.

Assay [2] in a line: qHTS for small molecule inhibitors of Yes1 kinase: Counter Assay (AID 686950).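 Also: no kinase present so only ADP-Glo detection of a fixed ADP amount is tested; luminescence from ADP-Glo reporting ADP in a fixed ATP and ADP mixture; 0% = DMSO wells with ATP plus ADP and -100% = ATP-only wells without ADP.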 The gist of the method:
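Enzyme-free ADP-Glo interference check: compounds were preincubated 20 min in buffer, then an ATP/ADP mix (0.08 mM ATP, 0.02 mM ADP final) was added for 60 min at room temperature before two-step ADP-Glo luminescence detection.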

Assay [3] addresses Catechol O-methyltransferase (Homo sapiens) (UniProt P21964). As to the kind of experiment: Confirmatory Screen for Target Class Profiling of Small Molecule Inhibitors of Methyltransferases (AID 1745852; calls by dose curve; also: potency is read from the fitted curve at half-maximal effect; as to activity change, negative = inhibition: % is scaled to controls: 0 for no effect and ±100 for the full control effect). As to conditions: MTase-Glo luminescence, SAH detection, recombinant enzyme; measured here: COMT max response; stronger effect = lower value.
Assay [4] has as its target Guanidinoacetate N-methyltransferase (Homo sapiens) (UniProt Q14353). Described as above. As to conditions: activity change, negative = inhibition: at 57.3 µM (top of the series) unless noted.
Assay [5] deals with Nicotinamide N-methyltransferase (Homo sapiens) (UniProt P40261). Described as above. As to conditions: MTase-Glo luminescence, SAH detection, recombinant enzyme; measured here: NNMT max response; stronger effect = lower value.
Sequence of Nicotinamide N-methyltransferase (Homo sapiens) (P40261 whole entry, looked up): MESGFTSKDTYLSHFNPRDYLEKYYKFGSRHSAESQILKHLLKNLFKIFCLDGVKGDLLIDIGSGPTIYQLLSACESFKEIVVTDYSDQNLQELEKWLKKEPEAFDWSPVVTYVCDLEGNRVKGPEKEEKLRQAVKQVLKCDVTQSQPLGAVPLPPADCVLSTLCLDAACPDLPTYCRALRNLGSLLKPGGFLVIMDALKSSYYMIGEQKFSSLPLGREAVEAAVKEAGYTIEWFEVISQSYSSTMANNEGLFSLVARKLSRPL
In assay [6] the target is Phenylethanolamine N-methyltransferase (Homo sapiens) (UniProt P11086). The description is as above. As to conditions: MTase-Glo luminescence, SAH detection, recombinant enzyme; measured here: PNMT max response; stronger effect = lower value.
Sequence of Phenylethanolamine N-methyltransferase (Homo sapiens) (P11086 whole entry, looked up): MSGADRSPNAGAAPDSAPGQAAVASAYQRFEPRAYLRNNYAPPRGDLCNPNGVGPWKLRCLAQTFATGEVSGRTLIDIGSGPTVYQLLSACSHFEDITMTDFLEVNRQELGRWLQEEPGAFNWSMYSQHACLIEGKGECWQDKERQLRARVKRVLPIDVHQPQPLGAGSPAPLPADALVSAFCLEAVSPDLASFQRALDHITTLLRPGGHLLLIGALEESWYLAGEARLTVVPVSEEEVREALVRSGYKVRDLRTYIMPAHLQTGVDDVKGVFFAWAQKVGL
Assay [7] has as its target Phospholipid hydroperoxide glutathione peroxidase GPX4 (Homo sapiens) (UniProt P36969). As to the kind of experiment: Primary qHTS Assay for Inhibitors of Recombinant Selenoprotein Glutathione Peroxidase 4 (GPX4) (AID 1845192). Also: nearly all actives have a fitted effect of over 65% in size. As to activity change, negative = inhibition: % is scaled to controls: 0 for no effect and ±100 for the full control effect. As to conditions: outcome: dose series up to 50 µM unless noted. The method, boiled down:
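GR-coupled readout: 100 nM GR, 1 mM GSH, 0.5 mM NADPH; NADPH fluorescence (ex 340/em 450 nm) read at t=0 and after 15 min RT. GPX4 200 nM, preincubated 30 min with compound; substrate 0.5 mM CHP.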

Assay [8] can be described thus: P-glycoprotein substrates identified in KB-3-1 adenocarcinoma cell line, qHTS therapeutic library screen (AID 1346986). Also: nearly all actives have a fitted effect of over 60% in size.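 Also: potency is read from the fitted curve at half-maximal effect; potency is for cytotoxicity meaning loss of cell viability.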 The gist of the method:
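Resistance attributable to P-gp was assessed by comparing AC50 in KB-8-5-11 with parental KB-3-1 and by tariquidar reversal. Cells were exposed 72 h and viability read by CellTiter-Glo.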

The nature of assay [9]: Primary qHTS for inhibitors of nuclear receptor binding SET domain protein 2 (NSD2) in an isogenic RCH-ACV NSD2 p.E1099K mutant (9B) (AID 1645876). Also: potency is read from the fitted curve at half-maximal effect; nearly all actives have a fitted effect of over 70% in size.
Assay [10] is described as follows: Primary qHTS for inhibitors of nuclear receptor binding SET domain protein 2 (NSD2) in an RCH-ACV wild type WT cells (2C) (AID 1645877). Also: potency is read from the fitted curve at half-maximal effect; nearly all actives have a fitted effect of over 70% in size.
Assay [11] addresses Glutathione peroxidase 1 (Homo sapiens) (UniProt P07203). As to the kind of experiment: Primary qHTS Assay for Inhibitors of Recombinant Selenoprotein Glutathione Peroxidase 1 (GPX1) (AID 1845191). Also: nearly all actives have a fitted effect of over 65% in size. The gist of the method: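 Recombinant GPX1 (10 nM final) was preincubated with compound for 30 min at room temperature, then reacted with 1 mM GSH, 0.5 mM CHP, 0.5 mM NADPH and 100 nM glutathione reductase; NADPH fluorescence (340/450 nm) was read at 0 and 15 min.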

The nature of assay [12]: P-glycoprotein substrates identified in KB-8-5-11 adenocarcinoma cell line, qHTS therapeutic library screen (AID 1346987). Also: % is scaled to controls: 0 for no effect and ±100 for the full control effect; nearly all actives have a fitted effect of over 65% in size. The method, boiled down:
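Steps: plate 500 KB-8-5-11 cells/well in DMEM + 10% FCS (colchicine removed); pin compounds in dose-response; incubate 72 h, 37 degree C, 5% CO2; add CellTiter-Glo, 5 min; read luminescence.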

A short description of assay [13]: qHTS drug screen for cell cycle checkpoint inhibitors in PARPi-resistant BRCA-mutant ovarian cancer cell lines. (AID 1963452; calls by dose curve). As to conditions: PEO1/OlaR viability, CellTiter-Glo luminescence, 96 h, stronger effect = lower value. The method, boiled down:
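PEO1, PEO4 and PEO1/OlaR ovarian cancer cells, 600 per well, exposed 96 h at 37C to a dilution series. Viability read by CellTiter-Glo luminescence, normalized to DMSO and empty wells; activity summarized as Z-AUC.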

Assay [14] relates to Zika virus NS2B-NS3 protease. As to the kind of experiment: Primary screen GU AMC qHTS for Zika virus inhibitors (AID 1347154).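 Also: 0% = no-inhibitor control and -100% = no-enzyme control; nearly all actives have a fitted effect of over 70% in size.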 The method, boiled down: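 Unlinked Zika NS2B hydrophilic domain/NS3 protease domain noncovalent complex (25 nM final) in 10 mM Tris-HCl pH 8.0, 0.01% Tween 20, with AMC peptide substrate. Fluorescence (ex 340, em 450 nm) change over 15 min, room temperature; percent inhibition fitted to 4-parameter Hill equation.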

The structures appear in SMILES notation. Results filed as inconclusive are left out. Calls of active or inactive are those of the source. Unless noted, calls follow the shape of the dose curve; as a rule, active = well fitted curve in the direction sought with a large enough effect; inconclusive = small, poorly fitted or top-dose-only effect, or another doubt; inactive = no such curve, though single readings can be large; an effect the other way counts as inactive or inconclusive.

Sequence of Catechol O-methyltransferase (Homo sapiens) (P21964 whole entry, looked up): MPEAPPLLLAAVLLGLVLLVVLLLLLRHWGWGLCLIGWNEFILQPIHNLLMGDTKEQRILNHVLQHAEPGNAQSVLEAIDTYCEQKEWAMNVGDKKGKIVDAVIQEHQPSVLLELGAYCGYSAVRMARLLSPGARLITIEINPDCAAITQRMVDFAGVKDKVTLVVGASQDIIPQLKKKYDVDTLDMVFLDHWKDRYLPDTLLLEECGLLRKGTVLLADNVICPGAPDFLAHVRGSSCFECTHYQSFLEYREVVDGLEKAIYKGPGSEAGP
Sequence of Glutathione peroxidase 1 (Homo sapiens) (P07203 whole entry, looked up): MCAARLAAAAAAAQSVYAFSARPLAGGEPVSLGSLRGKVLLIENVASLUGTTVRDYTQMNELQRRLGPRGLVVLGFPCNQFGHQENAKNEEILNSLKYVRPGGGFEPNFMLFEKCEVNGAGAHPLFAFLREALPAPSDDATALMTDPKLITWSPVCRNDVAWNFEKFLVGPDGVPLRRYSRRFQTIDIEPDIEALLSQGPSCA
Sequence of Phospholipid hydroperoxide glutathione peroxidase GPX4 (Homo sapiens) (P36969 whole entry, looked up): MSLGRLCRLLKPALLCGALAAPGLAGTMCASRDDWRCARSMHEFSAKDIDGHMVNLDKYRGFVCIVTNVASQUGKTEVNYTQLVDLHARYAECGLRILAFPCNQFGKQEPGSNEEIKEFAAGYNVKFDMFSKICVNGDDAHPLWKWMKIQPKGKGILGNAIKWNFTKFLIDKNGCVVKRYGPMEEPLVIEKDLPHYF
Sequence of Tyrosine-protein kinase Yes (Homo sapiens) (P07947 whole entry, looked up): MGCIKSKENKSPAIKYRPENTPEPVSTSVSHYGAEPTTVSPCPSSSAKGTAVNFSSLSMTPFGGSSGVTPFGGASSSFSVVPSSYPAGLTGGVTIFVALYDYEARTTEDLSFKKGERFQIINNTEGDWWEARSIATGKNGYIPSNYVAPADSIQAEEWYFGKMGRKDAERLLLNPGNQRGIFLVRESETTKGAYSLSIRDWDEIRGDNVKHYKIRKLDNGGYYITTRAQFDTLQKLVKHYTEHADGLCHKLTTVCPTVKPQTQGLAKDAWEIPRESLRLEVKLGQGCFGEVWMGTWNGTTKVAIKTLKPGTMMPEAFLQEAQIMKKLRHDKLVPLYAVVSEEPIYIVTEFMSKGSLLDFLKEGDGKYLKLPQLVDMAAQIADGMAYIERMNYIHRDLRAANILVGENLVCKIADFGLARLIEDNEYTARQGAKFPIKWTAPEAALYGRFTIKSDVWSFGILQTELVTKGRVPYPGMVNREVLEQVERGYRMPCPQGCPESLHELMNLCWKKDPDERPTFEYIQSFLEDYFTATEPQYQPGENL

For `COc1ccc(-c2oc3ncnc(N)c3c2-c2ccc(NC(=O)Nc3cc(C(F)(F)F)ccc3F)cc2)cc1`, the Potency in assay [1] is 1.04 µM (active). Moreover, the outcome in assay [2] was “inactive”.
Turning to `COC(=O)c1ccc(=O)c2nc3/c(=C/O)c(O)cc(=O)c3[nH]c12`, the activity in assay [3] was -24.9%; in assay [5] it was -20%; in [6] it was -28.7%. Moreover, the activity change, negative = inhibition in assay [4] is -20.5%.
For `c1nc(NCC2CCOC2)c2cc(-c3ccc4c(c3)OCO4)ccc2n1` (stereo unspecified), the activity in assay [3] is -39.2%; in [5], -29.1%; in assay [6] it was -63.5%. Also, the Potency in [4] is 42.9 µM (active).
Regarding `Cc1c[nH]c(/C=C2\C(=O)Nc3ccccc32)c1CCC(=O)O`, in assay [7], the Potency result was “inactive”.
Same read-out and setting: next, `COC1(c2sc3c(N4CCOCC4)nc(-c4cnc(N)nc4)nc3c2C)COC1`: “inactive”.
Consider `Cc1cc(F)c(Nc2ncnc3cc(OCc4ccccc4)ccc23)cc1O`, for which the Potency entry in assay [8] and in [11] was “inactive” throughout. Also, the Potency is 3.66 µM (active) in assay [9] and 3.26 µM (active) in [10].
With `CC(C)n1cnc2c(NCc3cccc(C(F)(F)F)c3)ncnc21`, the Potency entry in assay [8] and in assay [11] was “inactive” throughout.
For `COc1cc2ncnc(Nc3ccc(NC(=O)c4ccccc4)cc3)c2cc1OC`, the results for the Potency in assay [8], in assay [9] and in assay [10] were 20.6 µM (active), 8.2 µM (active) and 5.8 µM (active), respectively. Besides, the Potency result in assay [11] is “inactive”.
Taken in the same sequence, the figures for `COc1cc(OC)c(C(=O)/C=C/c2ccccc2)c2c1C=CC(C)(C)O2` were “inactive”, 16.4 µM (active), 18.4 µM (active) and “inactive”.
With `NC1CCCN(c2c(/C=C3\SC(=O)NC3=O)cccc2-c2ccccc2)C1` (stereo unspecified), the Potency result in assay [8], in [12] and in assay [11] was “inactive” each time. The results for the Z-AUC in [13], in assay [13] (measured here: PEO1 parental Z-AUC) and in assay [13] (measured here: PEO4 Z-AUC) were -0.874 (inactive), -0.352 and -1.12, respectively.
Regarding `Nc1ccc(-c2cnc(N)c(-c3ccc(Cl)cc3)c2)cn1`, the Potency result in [8] is “inactive”. Moreover, the Potency in [9] and in [10] was 14.6 µM (active) each time. The activity in assay [3] was -71.5%; in assay [5], -33.1%; in [6] it was -5.01%. The activity change, negative = inhibition in [4] was -1.94%.
Consider `O=c1cc(N2CCNCC2)oc2c(-c3ccccc3)cccc12`, for which, in assay [8], the Potency is 7.31 µM (active). Further, the Potency result in [14] was “inactive”.
